FUS yeast rescue: suppressors of FUS proteinopathy in yeast | S. cerevisiae FUS-expressing, growth rescue, OD600, 24 h | Potency, µM (series often up to 76.6 µM), actives largely listed as activators | 0.24% of 390,000 active; also: nearly all actives have a fitted effect of over 55% in size
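Quantitative HTS measuring growth restoration of FUS-toxic yeast. Galactose-induced cells (OD 0.005) were exposed 24hr at 30C to compounds at several concentrations, then absorbance at 600 nm was recorded.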
aSyn yeast inh: inhibitors of alpha-synuclein toxicity in yeast | 0.14% of 370,000 active | Yeast expressing alpha-synuclein, growth rescue, BacTiter-Glo, 24 h | Potency, µM (top dose mostly 46.1 µM), actives largely listed as activators; also: nearly all actives have a fitted effect of over 65% in size
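Screening used galactose-induced yeast with toxic alpha-synuclein levels, exposed to compound for 24 hr at 30 deg C. Cell growth, read with BacTiter-Glo luminescence, gave the measured signal.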
Abeta yeast res: restores growth of yeast expressing A-beta42 peptide; yeast expressing A-beta42, growth rescue, OD600, 48 h; response scale: 0% DMSO, 100% iron-clioquinol control; Potency, µM (titrated, usually from 46.1 µM), actives largely listed as activators; AID 1347071; 0.063% of 410,000 active; also: nearly all actives have a fitted effect of over 55% in size
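Growth rescue measured by 600 nm absorbance after 48 h yeast culture at 30 C with compound. Values normalized between DMSO and an equimolar ferric chloride plus clioquinol control.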
TDP-43 yeast inh: inhibitors of TDP-43 toxicity in yeast; 1.8% of 410,000 active; AID 652104; TDP-43 expressing yeast growth rescue, BacTiter-Glo, 24 h; Potency, µM (series often up to 46.1 µM), usual class: activators; also: nearly all actives have a fitted effect of over 50% in size
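Cell-based yeast growth screen: TDP-43 expression induced in galactose, inoculum OD600=0.02 after raffinose pregrowth to mid-log. Read-out BacTiter-Glo luminescence at 24 hr, 30 deg C; inhibition of toxicity seen as signal increase.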
A number is an active result; . = inactive; ? = inconclusive; / = no result shown. In the library only some 2.1% were active in any assay of this set; here they are far more common. Calls follow the shape of the dose curve; as a rule, active = well fitted curve in the direction sought with a large enough effect; inconclusive = small, poorly fitted or top-dose-only effect, or another doubt; inactive = no such curve, though single readings can be large; an effect the other way counts as inactive or inconclusive.

SMILES	FUS yeast rescue	aSyn yeast inh	Abeta yeast res	TDP-43 yeast inh
COc1ccc(CNC(=O)c2cc(Nc3ccccc3C)nc3ccccc23)cc1	.	/	.	.
CC(C)N1C2OC(C3OC4C(O3)N(C(C)C)S(=O)(=O)N4C(C)C)OC2N(C(C)C)S1(=O)=O (stereo not drawn)	.	7.08µM	.	?
CN=c1sc(C(=O)Nc2ccccc2)c(C)n1C	.	.	.	.
O=C(Nc1ccccc1)C1=C[C@H](c2csc3ccccc23)C[C@H](OCc2ccc(CO)cc2)O1	11µM	.	.	.
COc1ccc2c(c1)c(=O)oc1cc(OCC(=O)N3CCCC(C)C3)ccc12 (stereo not drawn)	.	.	.	25µM
COc1ccc(C2CC(c3cccs3)=NN2C(=O)CSC2=NCCS2)cc1 (stereo not drawn)	35.5µM	.	.	.
CCS(=O)(=O)N1Cc2ccccc2CC1C(=O)N(C)CC(=O)Nc1ccc(F)c(F)c1F (stereo not drawn)	.	.	.	.
CN(C1=C(N2CCOCC2)C(=O)c2ccccc2C1=O)c1ccccc1	/	.	.	11.2µM
Cc1ccc(N2C(=O)c3cccc([N+](=O)[O-])c3C2=O)cc1C	.	.	.	12.6µM
CNC(=S)N1N=C(c2ccc(OC)cc2)CC1c1ccccc1Cl (stereo not drawn)	.	.	.	3.16µM
CC(=O)N1N=C(c2ccccc2)CC1c1cn(C)c2ccccc12 (stereo not drawn)	/	.	.	20µM
COc1ccc(CCNC(=O)c2ccc(Br)o2)cc1Br	.	.	.	?
O=c1c2ccccc2nnn1Cc1ccccc1	.	.	.	18µM
O=C(NC(Cc1c[nH]c2ccccc12)C(=O)O)OCC1c2ccccc2-c2ccccc21 (stereo not drawn)	.	.	.	.
CCN(CC)CCN(C(=O)c1ccc(C(=O)OC)cc1)c1nc2ccc(Cl)cc2s1	.	/	.	.
Cc1ccc(C(C)C)c(OCC(=O)Nn2c(C)nc3ccccc3c2=O)c1	.	.	.	14µM
CC(C)(C)OC(=O)N1CCC(CC2CC(c3ccccc3)=NO2)(C(=O)O)CC1 (stereo not drawn)	.	.	.	22µM
Cc1ccc(C)c(C(C)NC(=S)NCc2ccc(F)cc2)c1 (stereo not drawn)	.	.	?	?
COc1ccc2cc(C[C@@H]3CC[C@@H](CO)O3)ccc2c1	.	.	.	?
CCc1ccccc1S(=O)(=O)Cc1ccc(C(=O)NCc2ccc(Cl)cc2)o1	.	/	.	35.5µM
COc1ccc(CNC(=O)c2nc(S(=O)(=O)Cc3ccccc3)ncc2Cl)cc1	.	.	.	.
O=C1c2ccccc2CCC12N=NCC2c1ccc(Cl)cc1 (stereo not drawn)	.	.	.	?
COC(=O)[C@]12C[C@H](CC(=O)N3CCCC3)C(=O)N(Cc3ccc(Cl)cc3Cl)C1=C[C@H](C(C)(C)C)O[C@@H]2C	17.8µM	/	/	/
CC(=O)N(Cc1cccnc1)c1nc2c(C)cccc2s1	.	/	.	?
C[C@@H]1CN([C@H](C)CO)C(=O)c2cc(NC(=O)Cc3cn(C)c4ccccc34)ccc2O[C@H]1CN(C)C(=O)Nc1ccc2c(c1)OCO2	32µM	.	.	.
SMILES	FUS yeast rescue	aSyn yeast inh	Abeta yeast res	TDP-43 yeast inh
O=C(N/N=C/c1cccc([N+](=O)[O-])c1O)c1cccs1	/	7.94µM	.	.
CN(Cc1c(F)cccc1Cl)C(=O)c1ccc2ccccc2n1	.	.	.	.
Fc1ccc(Nc2nc(-c3cccc(Cl)c3)c3c(n2)-c2ccccc2OC3)cc1	.	/	.	.
Cc1ccc(Cn2ccnc2SCC(=O)Nc2nc3ccccc3s2)cc1	?	/	.	22µM
CCOC(=O)C(C)Nc1ncnc2onc(C)c12 (stereo not drawn)	.	/	.	.
Cc1ccc(C)c(S(=O)(=O)Nc2ccc(C(=O)N3CCCCC3)cc2)c1	.	.	.	.
Cc1cc(S(=O)(=O)N2CCCC(C(=O)Nc3ccc(C(=O)O)cc3)C2)ccc1Cl (stereo not drawn)	.	.	.	.
Cc1cc(Nc2cccc(C(F)(F)F)c2)nc2ccc(NC(=O)Cc3ccc(Cl)cc3)cc12	.	/	.	14.1µM
COCCNC(=O)C1CCCN(C(=O)COc2ccc(Cl)cc2Cl)CC1 (stereo not drawn)	.	.	.	?
Cc1ccc(CNC(=O)CSc2nc3ccccc3nc2Cc2ccc(C)cc2)cc1	.	/	.	.
Cc1ccc(C(=O)C2CCN(C(=O)c3ccc(C)cc3)CC2)cc1	.	.	.	.
CCc1ccc(-c2nc3cc(NC(=O)c4ccc(C)c(C)c4)ccc3o2)cc1	.	/	.	.
CC1CC2(C)CC(C)C1(COC(=O)Nc1ccccc1)CO2 (stereo not drawn)	.	.	.	35.5µM
Cn1c2ccccc2c(=O)c2ccc(NCc3ccc4c(c3)OCO4)cc21	.	.	.	16µM
CCSc1cc(C)nc2ncnn12	.	.	.	.
CCc1nc2ccc(C(=O)N(C)Cc3ccco3)cn2c1N(CC)Cc1cccc(Br)c1	.	.	.	.
Cc1ccc(C(C)C)c(OCC(=O)Nn2c(=O)[nH]c3ccccc3c2=O)c1	/	.	.	.
COc1ccc(-c2csc(C(O)c3cccc(OC)c3)n2)cc1 (stereo not drawn)	.	3.5µM	?	20µM
O=C(COC(=O)c1cc([N+](=O)[O-])ccc1N1CCOCC1)NCc1ccccc1	.	.	.	.
Cc1ccccc1Nc1cc(C(=O)NCCc2ccc(Cl)cc2)c2ccccc2n1	.	/	.	18µM
O=C(OCCN1CCN(C2CN(Cc3cn(Cc4ccccc4Cl)nn3)S(=O)(=O)C2)CC1)c1cc2ccccc2o1 (stereo not drawn)	.	/	/	/
CCOc1ccc(S(=O)(=O)NCCc2csc(-c3ccc(Cl)cc3)n2)cc1	?	/	.	22.4µM
CCOc1ccccc1CNC(=O)Cn1cc2c(n1)-c1c(oc(C(=O)N3CCCC3)c1C)CC2	.	/	.	.
CCc1nnc(NC(=O)c2nc(S(=O)(=O)Cc3ccccc3)ncc2Cl)s1	.	.	.	.
CNC(=O)CSc1nnc(-c2ccccc2F)n1CCc1ccccc1	.	.	.	.
SMILES	FUS yeast rescue	aSyn yeast inh	Abeta yeast res	TDP-43 yeast inh
COc1ccc(OCCn2c(=O)sc3ccccc32)cc1	.	25.1µM	.	15.8µM
CCNC(=S)N1CCN(c2ccc([N+](=O)[O-])cc2)CC1	.	.	.	.
C=C(C)CSc1nnc(-c2cc(-c3ccc(OC)cc3)n[nH]2)n1N	.	/	/	/
CC(=O)c1sc(Nc2ccccc2)nc1C	.	.	.	.
COc1cccc(-n2nnnc2S(C)(=O)=O)c1	/	.	.	1µM
O=C(/C=C/c1ccccc1)NC(=S)NNC(=O)c1ccco1	?	3.5µM	.	11µM
O=C1CCC/C1=C/Nc1ccc2c(c1)OCO2	.	/	.	.
Cc1cccc(COC[C@H](Cc2ccccc2)N2CCN(C(=O)c3cccc(Cl)c3)CCC2=O)c1	?	?	.	17.8µM

Bioassay records: PubChem, National Center for Advancing Translational Sciences (NCATS)
